# FBA Mtb inh – inhibitors of M. tuberculosis fructose-bisphosphate aldolase; P9WQA3; purified M. tuberculosis FBA, fluorescence read-out; 2.3% of 360,000 active; inhibition, % at 1 µM;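 note: 0% = vehicle and 100% = reference inhibitor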
# Rv3671c inh – inhibitors of M. tuberculosis serine protease Rv3671c; P9WHR9; inhibition, % at 5.96 µM; 0.048% of 320,000 active; in the data active = inhibition above about 38%;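 note: extracellular domain of Rv3671c used as enzyme; 0% = enzyme with DMSO and 100% = no enzyme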
# BH1578 lux ind – quorum light induction in luxS cqsA deficient V. cholerae; V. cholerae BH1578 lux reporter, luminescence, 6 h; activation, % at 18.7 µM; 0.16% of 350,000 active; in the data active = activation mostly above about 9.7%, no sharp cut-off
# GDH-TPI counter-1 – GDH-TPI coupled enzyme inhibition counter-screen; GDH-TPI coupled enzyme counterscreen, NADH absorbance; inhibition, % at 4.8 µM; 1.2% of 360,000 active; in the data active = inhibition above about 30%;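 note: 0% = DMSO wells and 100% = wells lacking the enzyme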
# Mtb UGM inh – blocks M. tuberculosis UGM enzyme. P9WIQ1. purified UGM, fluorescence polarization probe displacement. 0.06% of 320,000 active. inhibition, % at 10 µM. AID 504406; in the data active = inhibition above about 10%, passing the limit was not always enough
# Target sequence (P9WIQ1 whole entry, looked up): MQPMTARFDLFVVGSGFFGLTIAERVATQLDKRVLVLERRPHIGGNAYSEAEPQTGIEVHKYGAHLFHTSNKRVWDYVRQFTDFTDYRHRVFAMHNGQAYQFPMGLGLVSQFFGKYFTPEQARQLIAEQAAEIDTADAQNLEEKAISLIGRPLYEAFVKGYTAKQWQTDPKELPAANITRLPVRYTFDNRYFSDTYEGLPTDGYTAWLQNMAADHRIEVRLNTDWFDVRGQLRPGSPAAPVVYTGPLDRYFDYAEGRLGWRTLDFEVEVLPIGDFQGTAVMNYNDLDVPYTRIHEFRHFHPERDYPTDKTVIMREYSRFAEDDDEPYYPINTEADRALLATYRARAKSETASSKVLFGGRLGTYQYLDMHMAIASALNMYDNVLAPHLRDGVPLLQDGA
# RecA splice inh – blocks M. tuberculosis RecA intein splicing; P9WHJ3; cell-free RecA intein splicing, fluorescence; inhibition, % (no concentration beside the values); 0.75% of 290,000 active; AID 2221; in the data active = inhibition above about 30%;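 note: 0% = vehicle wells and 100% = reference inhibitor control wells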
# Mtb FBA confirm – Mtb FBA inhibition, confirmed | 78% of 5,600 active | inhibition, % at 1 µM | purified M. tuberculosis FBA, fluorescence read-out | shares compounds with FBA Mtb inh;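 note: 0% = vehicle wells and 100% = reference inhibitor wells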
# GDH-TPI counter-2 – counter-screen for M. tuberculosis FBA inhibitors: GDH-TPI coupled enzyme inhibition | shares compounds with FBA Mtb inh | GDH-TPI coupled enzyme counterscreen, fluorescence | inhibition, % at 1 µM | 81% of 5,600 active | AID 652141; in the data active = inhibition above about 10%
# GDH-TPI dose – GDH-TPI dose response counter-screen for Mtb FBA | shares compounds with FBA Mtb inh | GDH-TPI coupled enzyme assay, fluorescence, artifact counterscreen | IC50, µM | 79% of 170 active | AID 652145; call rule not given here
# The depositor's hits bear a star; i = inactive; . = no result given; + = active, no number. Compounds with a hit are over-represented: about 4.1% of the library has one in this group of screens. Cut-off read from the data, not from the text of the source, unless noted: active = inhibition above about 27%; inactive = the rest.
SMILES,FBA Mtb inh,Rv3671c inh,BH1578 lux ind,GDH-TPI counter-1,Mtb UGM inh,RecA splice inh,Mtb FBA confirm,GDH-TPI counter-2,others
Cc1ccc(/C=C/C(=O)N2CCN(c3ccc(F)cc3)CC2)o1,58*,-6,i,15,3,1,38*,36*,
CCCCn1cc(C(=O)c2cc(Br)ccc2O)cc(C#N)c1=O,4,-10,0,9,0,1,.,.,
CC(C)Nc1nc(-c2ccccc2CO)c2sccc2n1,74*,.,i,9,.,.,77*,58*,
COC(=O)C[C@H]1C[C@@H]2c3cc(NC(=O)NC4CCCC4)ccc3O[C@@H]2[C@@H](CO)O1,1,.,0,0,.,.,.,.,
O=C(NCCc1ccc(C(F)(F)F)cc1)C1CC(=O)N(Cc2ccccc2)C1 (stereo unspecified),-2,-9,i,2,-2,.,.,.,
CC(C)(C)OC(=O)CC(S(=O)(=O)c1ccccc1)S(=O)(=O)c1ccccc1,0,.,-5,0,.,.,.,.,
CN1CCc2c(C#N)c(Cl)nc(Cl)c2C1,68*,3,.,13,2,-6,4,-2,
CC1CCCN(C(=O)C2CC(=O)N(c3ccc(Cl)cc3)C2)C1 (stereo unspecified),-1,1,i,-3,1,0,.,.,
COCCn1c(SCC(=O)N2CCCCC2)nc2c(c1=O)SCC2,41*,-4,i,13,-1,0,18,6,GDH-TPI dose=>10
COC(=O)c1ccncc1N,47*,-7,-2,0,1,0,7,-4,
C=CCc1cccc(C=Nc2cccn3cc(-c4ccccc4)nc23)c1O,39*,2,0,9,-3,-21,+,176*,
O=C(NCCS(=O)(=O)N1CCN(c2cccc(Cl)c2)CC1)c1ccc2c(c1)OCO2,0,-9,-11,-15,2,-2,.,.,
CCn1c(=O)c2cc(C(=O)N(C)CC(OC)OC)sc2c2ccccc21,35*,-10,0,21,-2,1,+,+,
O=C(c1cc(-c2cccs2)nc2ccccc12)N1CCN(S(=O)(=O)c2ccccc2)CC1,57*,-9,i,26,0,4,98*,76*,
O=c1ccc2cc3ccoc3cc2o1,3,-1,0,3,2,.,.,.,
Cc1cc2nc(-c3ccc(SCc4ccccn4)nc3)[nH]c2cc1C,41*,-19,0,38*,0,0,54*,51*,
CCCOc1ccc2c(CC)cc(=O)oc2c1C,35*,-13,0,18,0,-1,92*,80*,
CCc1nc2c(OCc3c(C)noc3C)cccn2c1N(C)C(=O)C(C)C,-5,.,-1,4,.,.,.,.,
O=C(O)[C@@H]1CCCN1C(=O)COc1ccc2c3c(c(=O)oc2c1)CCC3,42*,3,0,15,1,.,92*,68*,
COCc1cc(C)nc(NC2CCCCC2)c1C#N,85*,3,i,11,-2,.,81*,67*,
CCOC(=O)N1CCN(C(=O)c2cc(COc3c(F)cccc3F)on2)CC1,2,-17,1,9,1,-3,.,.,
O=C(COC(=O)c1ccc(O)cc1O)Nc1ccc2c(c1)OCCO2,-1,-5,-3,-2,0,.,.,.,
CCCCNC(=O)CCC(=O)Nc1ccc2nc(N3CCCCC3)cc(C)c2c1,78*,5,i,5,-2,2,+,145*,
O=C(NCc1ccccn1)C(C(=O)c1cccc([N+](=O)[O-])c1)n1cc(Cl)ccc1=O (stereo unspecified),-4,7,1,-6,2,0,.,.,
CCc1cc(=O)oc2c(C)c(OCC(=O)N3CCC(C(=O)O)CC3)ccc12,38*,0,0,15,-1,2,-7,-9,

# Screening results from PubChem.
